The text below walks through data of PubChem BioAssay (NCATS).

Experiment [1] addresses Metallo-beta-lactamase type 2 (Klebsiella pneumoniae) (UniProt C7C422). Kind of experiment: qHTS to identify inhibitors of the New Delhi Metallo-beta-lactamase (NDM): assay validation screen against the NCATS LOPAC Collection (AID 1794843).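 Note: nitrocefin turnover by NDM-1 measured as 485 nm absorbance at plateau; series mostly up to about 38 µM.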 Summed up:
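Nitrocefin hydrolysis (50 uM substrate stock) by NDM-1, 2 nM final, was followed by 485 nm absorbance after compound preincubation; buffer was 50 mM HEPES pH 7.0, 1 uM ZnSO4, 0.01% Tween20.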
On the technique in general: Quantitative high-throughput screening tests each substance at several concentrations.

For experiment [2], the target named is Glutathione peroxidase 1 (Homo sapiens) (UniProt P07203). As to the kind of experiment: Primary qHTS Assay for Inhibitors of Recombinant Selenoprotein Glutathione Peroxidase 1 (GPX1) (AID 1845191). Note: nearly all actives have a fitted effect of over 65% in size. Summed up:
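NADPH consumption tracked by fluorescence at 340/450 nm between t=0 and t=15 min, room temperature. Final mix: 10 nM GPX1, 100 nM glutathione reductase, 1 mM GSH, 0.5 mM NADPH, 0.5 mM cumene hydroperoxide, 0.01% BSA; 30 min compound–enzyme preincubation.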

The target in experiment [3] is Phospholipid hydroperoxide glutathione peroxidase GPX4 (Homo sapiens) (UniProt P36969). As to the kind of experiment: Primary qHTS Assay for Inhibitors of Recombinant Selenoprotein Glutathione Peroxidase 4 (GPX4) (AID 1845192). For activity change, negative = inhibition: series mostly up to about 50 µM. Note: nearly all actives have a fitted effect of over 65% in size. Summed up:
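NADPH consumption followed by fluorescence at 340/450 nm, t=0 and after 15 min at room temperature. Reaction started with cumene hydroperoxide (0.5 mM final) after 30 min compound–GPX4 preincubation; final 200 nM GPX4, 100 nM GR, 1 mM GSH, 0.5 mM NADPH.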

The target of experiment [4] is Nuclear receptor subfamily 1 group I member 3 (Homo sapiens) (UniProt Q14994). Kind of experiment: Primary qHTS for agonist of constitutive androstane receptor (CAR) against the NCATS DSHEA and TCM libraries (AID 1794839).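 Note: HepG2 cells expressing human CAR with a CYP2B6 reporter plus PK11195 antagonist.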 Summed up:
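HepG2-CYP2B6-hCAR cells (2,500/well) were attached for 5 h, then treated for 24 h at 37 °C with compounds plus 0.75 µM PK11195. Luciferase luminescence (ONE-Glo) was read, with CellTiter-Fluor viability (Ex/Em 405/540 nm).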

Experiment [5] can be described thus: HepG2 viability counterscreen (readout 2: ATP content) against the NCATS DSHEA and TCM libraries (AID 1794840).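 Note: HepG2 cells exposed to substances for about 24 h.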 Summed up:
(§1)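 HepG2 cells (1,000 cells/well) attached ~4 h, then treated ~24 h at 37C with substances. Protease activity read by GF-AFC (25 uM final, 30 min, Ex/Em 380/510 nm); ATP content then by CellTiter-Glo luminescence.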

A short description of experiment [6]: HepG2 viability counterscreen (readout 1: protease activity) against the NCATS DSHEA and TCM libraries (AID 1794841).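 Note: cells exposed to compounds for about 24 h before the protease read.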 Summed up: as §1
For orientation: Counterscreens check selectivity or assay interference.

Unmarked numbers belong to inactive results. Results filed as inconclusive are left out. Entries that show only a call come without a potency. Active and inactive are the calls of the source. Calls come from the whole dose curve; as a rule, active = well fitted curve in the direction sought with a large enough effect; inconclusive = small, poorly fitted or top-dose-only effect, or another doubt; inactive = no such curve, though single readings can be large; an effect the other way counts as inactive or inconclusive.

Metallo-beta-lactamase type 2 (Klebsiella pneumoniae), sequence (C7C422 whole entry, looked up): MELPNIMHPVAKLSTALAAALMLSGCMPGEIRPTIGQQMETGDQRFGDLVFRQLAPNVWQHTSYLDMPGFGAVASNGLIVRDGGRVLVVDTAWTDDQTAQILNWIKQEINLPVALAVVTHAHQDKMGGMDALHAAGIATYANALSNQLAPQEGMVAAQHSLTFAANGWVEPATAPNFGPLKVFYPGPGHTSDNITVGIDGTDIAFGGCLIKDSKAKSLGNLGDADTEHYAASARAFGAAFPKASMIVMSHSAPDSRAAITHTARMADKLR
Phospholipid hydroperoxide glutathione peroxidase GPX4 (Homo sapiens), sequence (P36969 whole entry, looked up): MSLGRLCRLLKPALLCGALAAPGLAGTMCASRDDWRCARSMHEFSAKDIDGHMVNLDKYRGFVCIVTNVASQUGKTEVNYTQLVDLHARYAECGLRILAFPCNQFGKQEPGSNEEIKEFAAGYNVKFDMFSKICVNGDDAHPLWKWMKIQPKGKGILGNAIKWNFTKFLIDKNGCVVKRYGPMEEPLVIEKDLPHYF
Glutathione peroxidase 1 (Homo sapiens), sequence (P07203 whole entry, looked up): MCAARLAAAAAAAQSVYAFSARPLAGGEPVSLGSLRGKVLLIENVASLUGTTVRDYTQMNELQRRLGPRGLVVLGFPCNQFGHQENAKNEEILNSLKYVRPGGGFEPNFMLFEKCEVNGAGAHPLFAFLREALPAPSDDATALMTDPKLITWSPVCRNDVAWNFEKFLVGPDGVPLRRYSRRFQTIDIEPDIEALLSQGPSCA
Nuclear receptor subfamily 1 group I member 3 (Homo sapiens), sequence (Q14994 whole entry, looked up): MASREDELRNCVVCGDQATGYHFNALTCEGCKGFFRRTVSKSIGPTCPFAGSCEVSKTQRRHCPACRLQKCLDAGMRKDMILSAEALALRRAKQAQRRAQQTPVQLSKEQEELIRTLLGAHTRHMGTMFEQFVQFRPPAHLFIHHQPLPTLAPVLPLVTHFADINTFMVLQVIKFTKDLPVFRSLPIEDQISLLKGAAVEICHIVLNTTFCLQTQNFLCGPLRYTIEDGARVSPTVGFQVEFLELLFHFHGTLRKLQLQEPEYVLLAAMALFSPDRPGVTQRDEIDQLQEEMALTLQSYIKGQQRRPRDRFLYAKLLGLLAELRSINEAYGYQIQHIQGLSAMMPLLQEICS

For `C[C@](N)(Cc1ccc(O)cc1)C(=O)O`, the molecule was classed as inactive in experiment [1]. Besides, the Potency entry in experiment [2] and in experiment [3] was “inactive” in each case.
Turning to `Nc1cc(=O)[nH]c(N)n1`, the call in experiment [1] was inactive. Further, the Potency entry in experiment [2] and in experiment [3] was “inactive” in each case.
Take `N=c1c[n+](N2CCOCC2)[n-]o1`: the outcome in experiment [1] was inactive. For the same molecule, the Potency entry in experiment [2] and in experiment [3] was “inactive” in each case.
On to `CC(=O)OCC(=O)[C@@]1(O)CC[C@H]2[C@@H]3CCC4=CC(=O)CC[C@]4(C)[C@H]3C(=O)C[C@@]21C`, for which the outcome in experiment [1] was inactive. For the same molecule, the Potency entry in experiment [2] and in experiment [3] was “inactive” throughout.
Take `CC(C)(C)[C@]1(O)CCN2C[C@H]3c4ccccc4CCc4cccc(c43)[C@@H]2C1`: the molecule was classed as inactive in experiment [1]. The Potency entry in experiment [2] and in experiment [3] was “inactive” throughout.
Take `CC1=C(C/C=C(\C)CCC[C@H](C)CCC[C@H](C)CCCC(C)C)C(=O)c2ccccc2C1=O`: the outcome in experiment [4], in experiment [5] and in experiment [6] was inactive. The Potency entry in experiment [3] is “inactive”.
With `OCCN1CCN(CCCN2c3ccccc3Sc3ccc(Cl)cc32)CC1`, in experiment [1], the call was inactive. Further, the Potency entry in experiment [2] and in experiment [3] was “inactive” each time.
As for `CCCCN(CCCC)CC(O)c1cc(Cl)cc2c1-c1ccc(Cl)cc1/C2=C/c1ccc(Cl)cc1` (stereo not drawn), the molecule was called inactive in experiment [1]. Moreover, the Potency entry in experiment [2] and in experiment [3] was “inactive” each time.
Take `CN(C)CCOC(C)(c1ccccc1)c1ccccn1` (stereo not drawn): in experiment [1], the result was inactive. Moreover, the Potency result in experiment [2] and in experiment [3] was “inactive” in each case.
Regarding `CNCCC(Oc1ccc(C(F)(F)F)cc1)c1ccccc1` (stereo not drawn), in experiment [1], the result was inactive. Besides, the Potency result in experiment [2] and in experiment [3] was “inactive” in each case.
Consider `CC(CN(C)C)CN1c2ccccc2CCc2ccccc21` (stereo not drawn), for which, in experiment [1], the molecule was called inactive. For the same molecule, the Potency entry in experiment [2] and in experiment [3] was “inactive” throughout.
Regarding `CCCn1cnc2c1c(=O)n(CCCCC(C)=O)c(=O)n2C`, in experiment [1], the molecule was called inactive. For the same molecule, the Potency result in experiment [2] and in experiment [3] was “inactive” each time.
Regarding `NC(N)=NCCC[C@H](N)C(=O)O`, the molecule was called inactive in experiment [5], in experiment [6] and in experiment [1]. Besides, the Potency result in experiment [2] and in experiment [3] was “inactive” throughout.
As to `CC[C@H]1CN2CCc3cc(OC)c(OC)cc3[C@@H]2C[C@@H]1C[C@H]1NCCc2cc(OC)c(OC)cc21`, the result in experiment [1] was inactive. Besides, the Potency entry in experiment [2] and in experiment [3] was “inactive” each time.
With `C#CCN(C)Cc1ccccc1`, the result in experiment [1] was inactive. Further, the Potency entry in experiment [2] and in experiment [3] was “inactive” in each case.
As to `C=Cc1c(C)c2cc3[nH]c(cc4nc(cc5nc(cc1[nH]2)C(C)=C5CCC(=O)O)C(CCC(=O)O)=C4C)c(C)c3C=C`, the molecule was called inactive in experiment [1]. The Potency entry in experiment [2] and in experiment [3] was “inactive” each time.
For `CN(C)CC[C@@H](c1ccc(Cl)cc1)c1ccccn1`, in experiment [1], the molecule was called inactive. Further, the Potency entry in experiment [2] and in experiment [3] was “inactive” in each case.
`CC(C)C(=O)c1c(C(C)C)nn2ccccc12`: the result in experiment [1] was inactive. Moreover, the Potency entry in experiment [2] and in experiment [3] was “inactive” each time.
`CCC(=O)c1ccc(O)cc1`: the Potency result in experiment [2] and in experiment [3] was “inactive” each time.
For the molecule `Nc1ccc(S(=O)(=O)Nc2ccc(Cl)nn2)cc1`, the Potency result in experiment [2] and in experiment [3] was “inactive” in each case.
Regarding `O=c1[nH]c(=O)c2[nH]c(=O)[nH]c2[nH]1`, in experiment [2], the activity, negative = inhibition is -12.4% [at 9.52 µM]. Besides, the activity change, negative = inhibition in experiment [3] was -16.1% [at 9.73 µM].
Consider `CC(C)(C)c1onc(OCP(=O)(O)O)c1CC(N)C(=O)O` (stereo not drawn), for which the Potency result in experiment [2] and in experiment [3] was “inactive” each time.
As to `OC[C@H]1O[C@@H](O[C@@H]2[C@@H](CO)O[C@](O)(CO)[C@H]2O)[C@H](O)[C@@H](O)[C@H]1O`, the Potency result in experiment [2] and in experiment [3] was “inactive” throughout.
In the case of `N[C@@H](CSSC[C@H](N)C(=O)O)C(=O)O`, the activity, negative = inhibition in experiment [2] is -7.33% [at 0.4 µM]. Further, in experiment [3], the activity change, negative = inhibition is -7.83% [at 0.409 µM].
Turning to `CCn1cc(C(=O)O)c(=O)c2cnc(N3CCNCC3)nc21`, the Potency entry in experiment [2] and in experiment [3] was “inactive” in each case.
In the case of `CCCCN(CCCC)CCCOC(=O)c1ccc(N)cc1`, the Potency entry in experiment [2] and in experiment [3] was “inactive” throughout.
For `CC(=O)Oc1c(C)c(C)c2c(c1C)CC[C@@](C)(CCC[C@H](C)CCC[C@H](C)CCCC(C)C)O2`, the Potency entry in experiment [2] and in experiment [3] was “inactive” throughout.
With `NCCNCCNCCNCCN`, the outcome in experiment [2] is “inactive [at 9.52 µM]”; in experiment [3] it was “inactive [at 9.73 µM]”.
In the case of `CN(N=O)C(=O)N[C@@H]1[C@@H](O)[C@H](O)[C@@H](CO)O[C@@H]1O`, the Potency entry in experiment [2] and in experiment [3] was “inactive” in each case.
On to `O=Cc1ccccc1C=O`, for which the Potency result in experiment [2] and in experiment [3] was “inactive” in each case.
Turning to `NC(=O)N/N=C/c1ccc([N+](=O)[O-])o1`, the Potency entry in experiment [2] and in experiment [3] was “inactive” each time.
For `CCCCCCCCCCCCCCCCCCOCC(O)CO` (stereo not drawn), the Potency result in experiment [2] and in experiment [3] was “inactive” in each case.
Consider `O=C1NS(=O)(=O)c2ccccc21`, for which the Potency entry in experiment [2] and in experiment [3] was “inactive” in each case.
Regarding `NS(=O)(=O)c1cc2c(cc1Cl)NC(CSCc1ccccc1)=NS2(=O)=O`, the Potency entry in experiment [2] and in experiment [3] was “inactive” throughout.
As for `C/C(=C(\CCOP(=O)(O)O)SC(=O)c1ccccc1)N(C=O)Cc1cnc(C)nc1N`, the values for the outcome in experiment [2] and in experiment [3] were “inactive [at 4.49 µM]” and “inactive [at 4.52 µM]”, respectively.
For `CCCCC(CC)COC(=O)c1ccccc1O` (stereo not drawn), the Potency result in experiment [2] and in experiment [3] was “inactive” throughout.
As to `OCC(CO)N[C@H]1C[C@](O)(CO)[C@@H](O)[C@H](O)[C@H]1O`, the Potency entry in experiment [2] and in experiment [3] was “inactive” in each case.
Take `CCN(CC)CCNC(C(=O)OCCC(C)C)c1ccccc1` (stereo not drawn): the Potency result in experiment [2] and in experiment [3] was “inactive” in each case.
Take `O=C(O)c1ccccn1`: the Potency result in experiment [2] and in experiment [3] was “inactive” throughout.
With `O=c1cc[nH]c(=O)[nH]1`, the Potency result in experiment [2] and in experiment [3] was “inactive” in each case.
`CN1[C@@H]2CC(OC(=O)[C@H](CO)c3ccccc3)C[C@H]1[C@@H]1O[C@@H]12` (stereo partly drawn): the Potency result in experiment [2] and in experiment [3] was “inactive” throughout.
